# Laboratory results from PubChem BioAssay (NCATS).
# Results filed as inconclusive are left out. A call without a number means that no potency is given here. Active and inactive are the calls of the source. Calls follow the shape of the dose curve; as a rule, active = well fitted curve in the direction sought with a large enough effect; inconclusive = small, poorly fitted or top-dose-only effect, or another doubt; inactive = no such curve, though single readings can be large; an effect the other way counts as inactive or inconclusive.
# Columns and labels:
# [1] = qHTS of pediatric cancer cell lines to identify multiple opportunities for drug repurposing: Primary screen for TC32 cells (AID 1347089); also: nearly all actives have a fitted effect of over 60% in size; also: potency is read from the fitted curve at half-maximal effect
# Outline: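 Luminescent ATP read-out (CellTiter-Glo) of metabolically active TC32 cells after 48 h exposure. Concentration-response curves came from 11-point (MIPE, 0.78 nM–46 µM) or 8-point (NPC, 0.59 nM–46 µM) primary titrations; follow-up used 11 points.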
# [2] = qHTS of pediatric cancer cell lines to identify multiple opportunities for drug repurposing: Primary screen for DAOY cells (AID 1347090); also: nearly all actives have a fitted effect of over 55% in size; also: potency is read from the fitted curve at half-maximal effect
# Outline: (§1)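 Eight- or eleven-point concentration series, 48 h treatment at 37 degrees C in growth media; readout CellTiter-Glo luminescence. Potency and efficacy were taken from the concentration-response curves.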
# [3] = qHTS of pediatric cancer cell lines to identify multiple opportunities for drug repurposing: Primary screen for A673 cells (AID 1347092); also: nearly all actives have a fitted effect of over 45% in size; also: potency is read from the fitted curve at half-maximal effect
# Outline: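 Cell viability of A673 measured by CellTiter-Glo ATP luminescence after 48 hours compound exposure. Dilution series spanned 0.78 nM to 46 µM (MIPE, 11-point) or 0.59 nM to 46 µM (NPC, 8-point); bortezomib 2.3 uM positive control.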
# [4] = qHTS of pediatric cancer cell lines to identify multiple opportunities for drug repurposing: Primary screen for SK-N-MC cells (AID 1347093); also: potency is read from the fitted curve at half-maximal effect
# Outline: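 Metabolically active cells were quantified by ATP-dependent luminescence (CellTiter-Glo, 15 min at room temperature) following 48 h treatment. Cells had been plated at 500-1,000 per well and settled for 5 h beforehand.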
# [5] = qHTS of pediatric cancer cell lines to identify multiple opportunities for drug repurposing: Primary screen for BT-37 cells (AID 1347094); also: potency is read from the fitted curve at half-maximal effect
# Outline: (§2)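 Phenotypic viability qHTS, 48 h compound exposure, CellTiter-Glo luminescence read-out; multi-concentration dosing so that potency and efficacy derive directly from the primary screen's curves.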
# [6] = qHTS of pediatric cancer cell lines to identify multiple opportunities for drug repurposing: Primary screen for NB-EBc1 cells (AID 1347095); also: potency is read from the fitted curve at half-maximal effect
# Outline: as §2
# [7] = qHTS of pediatric cancer cell lines to identify multiple opportunities for drug repurposing: Primary screen for U-2 OS cells (AID 1347096); also: nearly all actives have a fitted effect of over 50% in size; also: potency is read from the fitted curve at half-maximal effect
# Outline: (§3)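 Cells (500-1,000/well) in growth media were settled 5 h at 37 degrees C, then given compounds for 48 h. Viability was read as CellTiter-Glo luminescence. Primary runs used MIPE at 11 points (0.78 nM-46 µM) and NPC at 8 points (0.59 nM-46 µM); follow-ups used 11 points.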
# [8] = qHTS of pediatric cancer cell lines to identify multiple opportunities for drug repurposing: Primary screen for Saos-2 cells (AID 1347097); also: nearly all actives have a fitted effect of over 40% in size; also: potency is read from the fitted curve at half-maximal effect
# Outline: as §2
# [9] = qHTS of pediatric cancer cell lines to identify multiple opportunities for drug repurposing: Primary screen for SK-N-SH cells (AID 1347098); also: nearly all actives have a fitted effect of over 65% in size; also: potency is read from the fitted curve at half-maximal effect
# Outline: (§4)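 Cells (500-1,000/well) rested 5 h, then received compounds for 48 h; metabolically active cells were measured by CellTiter-Glo luminescence. Final concentrations spanned up to 46 µM (MIPE, 11-point) or 0.59 nM-46 µM (NPC, 8-point) in primary screens, 11-point in follow-ups.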
# [10] = qHTS of pediatric cancer cell lines to identify multiple opportunities for drug repurposing: Primary screen for NB1643 cells (AID 1347099); also: nearly all actives have a fitted effect of over 50% in size; also: potency is read from the fitted curve at half-maximal effect
# Outline: as §2
# [11] = qHTS of pediatric cancer cell lines to identify multiple opportunities for drug repurposing: Primary screen for LAN-5 cells (AID 1347100); also: potency is read from the fitted curve at half-maximal effect
# Outline: as §3
# [12] = qHTS of pediatric cancer cell lines to identify multiple opportunities for drug repurposing: Primary screen for Rh18 cells (AID 1347102); also: nearly all actives have a fitted effect of over 65% in size; also: potency is read from the fitted curve at half-maximal effect
# Outline: as §3
# [13] = qHTS of pediatric cancer cell lines to identify multiple opportunities for drug repurposing: Primary screen for OHS-50 cells (AID 1347103); also: nearly all actives have a fitted effect of over 40% in size; also: potency is read from the fitted curve at half-maximal effect
# Outline: as §4
# [14] = qHTS of pediatric cancer cell lines to identify multiple opportunities for drug repurposing: Primary screen for MG 63 (6-TG R) cells (AID 1347105); also: nearly all actives have a fitted effect of over 50% in size; also: potency is read from the fitted curve at half-maximal effect
# Outline: as §2
# [15] = qHTS of pediatric cancer cell lines to identify multiple opportunities for drug repurposing: Primary screen for BT-12 cells (AID 1347101); also: nearly all actives have a fitted effect of over 25% in size
# Outline: as §4
# [16] = qHTS of pediatric cancer cell lines to identify multiple opportunities for drug repurposing: Primary screen for RD cells (AID 1347104); also: nearly all actives have a fitted effect of over 55% in size; also: potency is read from the fitted curve at half-maximal effect
# Outline: as §2
# [17] = qHTS of pediatric cancer cell lines to identify multiple opportunities for drug repurposing: Primary screen for SJ-GBM2 cells (AID 1347091)
# Outline: as §1
Structure (SMILES),Potency [1],Potency [2],Potency [3],Potency [4],Potency [5],Potency [6],Potency [7],Potency [8],Potency [9],Potency [10],Potency [11],Potency [12],Potency [13],Potency [14],Potency [15],Potency [16],Potency [17]
OCc1ccccc1O,inactive,inactive,inactive,inactive,inactive,inactive,inactive,inactive,inactive,inactive,inactive,inactive,inactive,inactive,–,–,–
CN1CCC[C@@H]1c1cccnc1,inactive,inactive,inactive,inactive,inactive,inactive,inactive,inactive,inactive,inactive,inactive,inactive,inactive,inactive,inactive,inactive,–
CCCCCC=CCC=CCCCCCCCC(=O)OCC,inactive,inactive,–,–,inactive,–,inactive,–,–,inactive,inactive,inactive,inactive,inactive,–,inactive,inactive
CC(C)NC[C@@H](O)COc1cccc2ccccc12,inactive,inactive,–,–,inactive,inactive,inactive,–,inactive,inactive,inactive,inactive,–,–,inactive,26.6 µM (active),inactive
NC(CO)(CO)CO,inactive,inactive,inactive,inactive,inactive,inactive,inactive,inactive,inactive,inactive,inactive,inactive,inactive,inactive,inactive,inactive,–
CCN1CCCC1=O,inactive,inactive,inactive,inactive,inactive,inactive,inactive,inactive,inactive,inactive,inactive,inactive,inactive,inactive,inactive,inactive,–
COc1cccc2c1C(=O)c1c(O)c3c(c(O)c1C2=O)C[C@@](O)(C(=O)CO)C[C@@H]3O[C@H]1C[C@H](N)[C@H](O)[C@H](C)O1,0.745 µM (active),4.22 µM (active),1.06 µM (active),0.668 µM (active),0.347 µM (active),0.133 µM (active),13.3 µM (active),–,0.217 µM (active),0.473 µM (active),–,1.88 µM (active),1.1 µM (active),5.31 µM (active),–,2.37 µM (active),–
NCCc1ccn[nH]1,inactive,inactive,inactive,inactive,inactive,inactive,inactive,inactive,inactive,inactive,inactive,inactive,inactive,inactive,–,inactive,–
OC(CCN1CCCCC1)(c1ccccc1)c1ccccc1,inactive,inactive,inactive,inactive,inactive,inactive,inactive,inactive,inactive,inactive,inactive,inactive,–,–,inactive,inactive,–
Cc1cccn2c(=O)c(-c3nnn[nH]3)cnc12,inactive,inactive,inactive,inactive,inactive,inactive,inactive,inactive,inactive,inactive,inactive,inactive,inactive,inactive,inactive,inactive,–
CCN1CCN(c2cc3c(cc2F)c(=O)c(C(=O)O)cn3C2CC2)CC1,inactive,inactive,inactive,inactive,inactive,inactive,inactive,inactive,inactive,inactive,inactive,inactive,inactive,inactive,–,inactive,–
C[n+]1c2cc(N)ccc2cc2ccc(N)cc21 (tested in a mixture with another compound),14.9 µM (active),21.1 µM (active),5.31 µM (active),8.41 µM (active),3.47 µM (active),11.9 µM (active),13.3 µM (active),–,3.86 µM (active),7.5 µM (active),5.96 µM (active),8.41 µM (active),17.4 µM (active),–,–,–,–
CC/C(=C(/CC)c1ccc(O)cc1)c1ccc(O)cc1,inactive,21.1 µM (active),–,6.68 µM (active),–,–,inactive,–,5.45 µM (active),–,–,–,15.5 µM (active),–,–,–,–
Cc1c(N(C)CS(=O)(=O)O)c(=O)n(-c2ccccc2)n1C,inactive,inactive,–,inactive,inactive,inactive,inactive,inactive,inactive,inactive,inactive,inactive,inactive,inactive,inactive,inactive,–
O=C(CCN1CCC(c2ccccc2)C1)c1ccc2c(c1)OCCO2 (centres undefined),inactive,–,–,–,inactive,23.7 µM (active),inactive,23.7 µM (active),–,–,–,inactive,–,–,–,–,inactive
CCN(CCCCOC(=O)c1ccc(OC)c(OC)c1)C(C)Cc1ccc(OC)cc1 (centres undefined),inactive,inactive,inactive,inactive,–,inactive,inactive,–,–,inactive,inactive,inactive,–,inactive,–,inactive,–
